These results are taken from PubChem BioAssay AID602143 (Vanderbilt Specialized Chemistry Center, 2011).

The structures appear in SMILES notation. Where “and” joins values, the source holds several entries; their conditions need not be identical. Identical values can stand only once. A number with no mark means an inactive call. Calls of active or inactive are those of the source. Cut-off read from the data, not from the text of the source: active = remaining activity below about 50%; inactive = the rest.

The target in the test is Phospholipase D2 (Homo sapiens) (UniProt O14939). In words: PLD2 inhibitors in cells, cell-based, HEK293, single concentration (AID 602143).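 Note: tested at 200 nM.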 Conditions: HEK293 cellular PLD2 activity, percent of control; hits give low values.
Chain of Phospholipase D2 (Homo sapiens) (O14939 whole entry, looked up): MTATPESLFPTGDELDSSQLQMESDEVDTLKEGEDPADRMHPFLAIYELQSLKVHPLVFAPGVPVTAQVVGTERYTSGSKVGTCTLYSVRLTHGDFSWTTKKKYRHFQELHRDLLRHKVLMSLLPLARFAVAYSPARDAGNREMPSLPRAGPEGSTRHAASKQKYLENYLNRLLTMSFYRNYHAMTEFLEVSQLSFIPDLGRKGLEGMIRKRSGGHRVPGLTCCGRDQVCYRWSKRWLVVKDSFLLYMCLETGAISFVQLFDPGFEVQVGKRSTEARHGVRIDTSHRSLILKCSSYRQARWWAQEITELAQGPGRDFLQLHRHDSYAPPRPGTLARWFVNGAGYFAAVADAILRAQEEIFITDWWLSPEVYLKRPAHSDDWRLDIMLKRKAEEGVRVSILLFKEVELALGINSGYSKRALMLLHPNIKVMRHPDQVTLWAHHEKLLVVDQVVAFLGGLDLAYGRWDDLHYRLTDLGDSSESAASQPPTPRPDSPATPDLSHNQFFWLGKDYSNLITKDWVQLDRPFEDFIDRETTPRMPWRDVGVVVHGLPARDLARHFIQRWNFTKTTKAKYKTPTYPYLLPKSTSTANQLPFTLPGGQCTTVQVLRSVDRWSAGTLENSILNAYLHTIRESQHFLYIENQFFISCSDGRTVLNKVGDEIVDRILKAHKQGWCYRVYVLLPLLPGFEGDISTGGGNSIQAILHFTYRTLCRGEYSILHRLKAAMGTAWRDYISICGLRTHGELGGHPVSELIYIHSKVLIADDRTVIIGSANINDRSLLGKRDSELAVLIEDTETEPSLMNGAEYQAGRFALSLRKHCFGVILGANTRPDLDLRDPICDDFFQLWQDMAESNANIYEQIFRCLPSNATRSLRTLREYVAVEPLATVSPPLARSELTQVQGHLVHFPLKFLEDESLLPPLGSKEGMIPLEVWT
Chain of Phospholipase D2 (Homo sapiens) (O14939 whole entry, looked up): as above
On to `O=C(NCCN1CCC2(CC1)C(=O)NCN2c1cccc(F)c1)c1ccc(OC(F)(F)F)cc1`, for which the remaining activity was 78%. Then `O=C(NCCN1CCC2(CC1)C(=O)NCN2c1ccc(F)cc1)c1ccc(F)cc1`, with 46.9% (active); and `COc1cc(OC)cc(C(=O)NCCN2CCC3(CC2)C(=O)NCN3c2cccc(F)c2)c1`, with 84.7%; and `O=C(c1ccc(F)c(F)c1)N1CCCC1CN1CCC(n2c(=O)[nH]c3ccccc32)CC1` (stereo not given), with 124% and 114%.

On to `O=C(NCCN1CCC2(CC1)C(=O)NCN2c1cccc(F)c1)C12CC3CC(CC(C3)C1)C2`, for which the remaining activity was 87.1%.

Turning to `O=C(c1ccc(F)c(F)c1)N(CCN1CCC2(CC1)C(=O)NCN2c1cccc(F)c1)C(=O)c1ccc(F)c(F)c1`, the remaining activity is 106%. For `C[C@@H](CN1CCC2(CC1)C(=O)N(Cc1ccccc1)c1ccccc12)NC(=O)c1ccc2ccccc2c1`, the remaining activity was 71.6%.

As for `O=C(c1cnc2ccccc2c1)N1CCCC1CN1CCC(n2c(=O)[nH]c3ccccc32)CC1` (stereo not given), the remaining activity is 54.2%. Then `O=C(CCCl)NCCN1CCC2(CC1)C(=O)NCN2c1cccc(F)c1`, with 87.1%. Then `O=C(NCCN1CCC2(CC1)C(=O)NCN2c1ccccc1)c1ccc2c(c1)OCO2`, with 90%; and `O=C(NCCN1CCC2(CC1)C(=O)NCN2c1cccc(F)c1)C1CCCCC1`, with 91%; and `O=C(c1ccc(F)c(F)c1)N1CCC[C@@H]1CN1CCC2(CC1)C(=O)NCN2c1ccccc1`, with 124%.

With `CC(C)[C@@H](CN1CCC2(CC1)C(=O)NCN2c1ccccc1)NC(=O)c1ccc(F)cc1`, the remaining activity was 74.9%. With `O=C(NCCN1CCC2(CC1)C(=O)NCN2c1ccccc1)c1cc(Br)c(Br)o1`, the remaining activity was 77.1%.

In the case of `O=C(NCCN1CCC2(CC1)C(=O)NCN2c1ccccc1)c1cc2cccnc2s1`, the remaining activity was 79.2%. Then `C[C@H](N)CN1CCC2(CC1)C(=O)NCN2c1ccccc1` (tested in a mixture with another compound), with 74.1%.

Consider `O=C(Cc1ccccc1Br)NCCN1CCC2(CC1)C(=O)NCN2c1cccc(F)c1`, for which the remaining activity is 117%.

Take `NC1(CN2CCC3(CC2)C(=O)NCN3c2ccccc2)CCCC1` (tested in a mixture with another compound): the remaining activity was 74.2%. Take `O=C(COCc1ccccc1)NCCN1CCC2(CC1)C(=O)NCN2c1cccc(F)c1`: the remaining activity is 86.7%.

Take `CC(C)[C@@H](CN1CCC2(CC1)C(=O)NCN2c1ccccc1)NC(=O)c1cc2ccccc2[nH]1`: the remaining activity is 25.8% (active). Then `O=C(NCCN1CCC2(CC1)C(=O)NCN2c1ccccc1)c1cc(=O)c2cc(Br)ccc2o1`, with 122%. As to `O=C(NCCN1CCC2(CC1)C(=O)NCN2c1ccccc1)C1CCc2ccccc2C1` (stereo not given), the remaining activity was 50.3% and 75.3%. Then `O=C(NCCN1CCC2(CC1)C(=O)NCN2c1ccccc1)c1cccc(Cl)n1`, with 52.9%. Then `O=C(NCCN1CCC2(CC1)C(=O)NCN2c1ccc(Br)cc1)c1cc2cc(F)ccc2[nH]1`, with 23.7% (active). Then `C[C@@H](CN1CCC2(CC1)C(=O)NCN2c1ccc(F)c(F)c1)NC(=O)c1ccc(F)cc1`, with 23.6% (active).

Regarding `O=C(NCCN1CCC2(CC1)C(=O)NCN2c1ccccc1)c1cccc(F)n1`, the remaining activity was 63.2%. Then `O=C(NCCN1CCC2(CC1)C(=O)NCN2c1ccc(F)c(F)c1)c1cnc2ccccc2c1`, with 26.1% (active); and `O=C(NCCN1CCC2(CC1)C(=O)NCN2c1ccc(F)c(F)c1)c1cc2cc(F)ccc2[nH]1`, with 10.4% (active); and `O=C(NCCCCCCN1CCC2(CC1)C(=O)NCN2c1ccccc1)c1cnc2ccccc2c1`, with 127%. Take `O=C(NCCN1CCC2(CC1)C(=O)Oc1ccccc12)c1cnc2ccccc2c1`: the remaining activity was 57.4%. With `O=C(NCCN1CCC2(CC1)C(=O)NCN2c1cccc(F)c1)c1ccc(F)nc1`, the remaining activity is 85.7%.

Take `O=C(NCCN1CCC2(CC1)C(=O)NCN2c1ccccc1)C1(c2ccccc2)CCC1`: the remaining activity was 87.6%. Then `O=C(NCCN1CCC2(CC1)C(=O)NCN2c1ccccc1)C(c1ccccc1)c1ccccc1`, with 74.8%; and `COc1ccc(CC(=O)NCCN2CCC3(CC2)C(=O)NCN3c2cccc(F)c2)cc1OC`, with 102% and 91.9%; and `CC(C)[C@@H](CN1CCC2(CC1)C(=O)NCN2c1ccccc1)NC(=O)c1cnc2ccccc2c1`, with 59.3%.

A word on the remaining activity: it is the signal under treatment as a percentage of the control signal.
